Measured values taken from PubChem BioAssay (EPA / NIEHS).
Calls of active or inactive are those of the source. Rule for the calls: active = hit-call score of the fitted dose curve at least 0.9, where 1 is the maximum; inactive = score below 0.9.

Assays:
[1] = biological target: Aryl hydrocarbon receptor (Homo sapiens) (UniProt P35869); test: ATG_Ahr_CIS: Attagene CIS-FACTORIAL HepG2 Assay for human Aryl Hydrocarbon Receptor (Ahr) (AID 2282930); conditions: HepG2 AhR cis-factorial reporter transcription; actives raise or lower the signal
Summary of the method: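 Following 24 h of chemical dosing, transfected HepG2 liver cells with cis-driven reporter units were lysed for RNA; reporter mRNA was quantified via RT-PCR and capillary electrophoresis, and responses fitted bidirectionally from DMSO.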

[2] = ATG_BRE_CIS: Attagene CIS-FACTORIAL HepG2 Assay for human Bone Morphogenetic Protein (BMP) Response Element (BRE) (AID 2282933); conditions: HepG2 BMP response element reporter, Attagene transcription factor profiling; actives raise or lower the signal
Summary of the method: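 A HepG2 multiplex reporter system measured inducible reporter mRNA 24 h post-dosing. Detection: RT-PCR, 6-FAM primer extension, HpaI digestion, capillary electrophoresis. Activity fitted bidirectionally relative to DMSO.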

[3] = ATG_FoxO_CIS: Attagene CIS-FACTORIAL HepG2 Assay for human Forkhead box O (FoxO) (AID 2282943); conditions: HepG2 Attagene cis-reporter, FoxO element, mRNA; actives raise or lower the signal
Summary of the method: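 24 h chemical exposure, HepG2 with transient cis-MRTU transfection. RNA extraction, oligo(dT) RT, reporter-specific PCR, primer-extension labelling, HpaI digestion, CE fragment analysis; bidirectional fit, DMSO baseline.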

[4] = biological target: Hypoxia-inducible factor 1-alpha (Homo sapiens) (UniProt Q16665); test: ATG_HIF1a_CIS: Attagene CIS-FACTORIAL HepG2 Assay for human Hypoxia Inducible Factor 1 (HIF1A) (AID 2282951); conditions: HepG2 Attagene cis-factorial HIF1a reporter transcription; actives raise or lower the signal
Summary of the method: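 HepG2 cells transiently transfected with multiple cis-regulated reporter transcription units measure endogenous transcription factor activity. After 24 h exposure, reporter mRNA is quantified by RT-PCR with 6-FAM labelling, HpaI digestion and capillary electrophoresis. Bidirectional fitting against DMSO.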

[5] = biological target: Heat shock factor protein 1 (Homo sapiens) (UniProt Q00613); test: ATG_HSE_CIS: Attagene CIS-FACTORIAL HepG2 Assay for human Heat Shock Transcription Factor 1 (HSE) (AID 2282953); conditions: HepG2 HSE cis-reporter, Attagene RNA transcription; actives raise or lower the signal
Summary of the method: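 Liver-derived HepG2 cells carry transiently introduced multiple reporter units governed by cis promoters. Reporter RNA measured 24 h post-dose through reverse transcription, PCR amplification, fluorescent labelling and capillary electrophoresis, normalised to DMSO.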

[6] = ATG_RORE_CIS: Attagene CIS-FACTORIAL HepG2 Assay for human RAR-related Orphan Receptor Element (RORE) (AID 2282959); conditions: HepG2 Attagene cis-factorial RORE reporter, mRNA; actives raise or lower the signal
Summary of the method: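 HepG2 cells carrying transiently transfected cis-regulated reporter units; RORE-driven reporter mRNA quantified 24 h post-dosing by RT-PCR, 6-FAM primer extension, HpaI digestion and capillary electrophoresis. Bidirectional fit versus DMSO.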

[7] = ATG_SREBP_CIS: Attagene CIS-FACTORIAL HepG2 Assay for human Sterol Regulatory Element Binding (SREBP) (AID 2282962); conditions: HepG2 Attagene cis-factorial SREBP reporter, mRNA; actives raise or lower the signal
Summary of the method: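 Readout: fluorescent reporter-transcript peaks resolved by capillary electrophoresis after RT-PCR. Cells were human HepG2 carrying transfected cis-promoter reporter constructs, dosed for 24 h. Gain or loss of signal was fitted against DMSO controls.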

[8] = biological target: Signal transducer and activator of transcription 3 (Homo sapiens) (UniProt P40763); test: ATG_STAT3_CIS: Attagene CIS-FACTORIAL HepG2 Assay for human Signal Transducer and Activator of Transcription 3 (STAT3) (AID 2282963); conditions: HepG2, Attagene cis-factorial STAT3 reporter transcription; actives raise or lower the signal
Summary of the method: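 Uses human liver HepG2 transiently carrying cis-regulated reporter transcription units. Following 24 h dosing, reporter mRNA induction was detected by RT-PCR and capillary electrophoresis, analysed bidirectionally versus DMSO.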

[9] = ATG_TA_CIS: Attagene CIS-FACTORIAL HepG2 Assay for human TA Basal Promoter (AID 2282964); conditions: HepG2 Attagene CIS-factorial TA basal promoter reporter; actives raise or lower the signal
Summary of the method: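 Background internal-marker endpoint from a 52-component HepG2 cis-reporter panel. Cells treated 24 h; reporter transcripts quantified via RT-PCR and CE fluorescence against DMSO baseline.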

[10] = ATG_TCF_b_cat_CIS: Attagene CIS-FACTORIAL HepG2 Assay for human T-Cell-Factor with beta-catenin (TCF/b-cat) (AID 2282965); conditions: HepG2 TCF/beta-catenin cis-reporter transcription, actives raise or lower the signal
Summary of the method: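 In this cis-format system, transfected HepG2 cells report endogenous transcription factor activity. Readout after 24 h exposure is reporter transcript abundance from RT-PCR and capillary electrophoresis, analysed for gain or loss of signal versus DMSO.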

[11] = ATG_TGFb_CIS: Attagene CIS-FACTORIAL HepG2 Assay for human Transforming Growth Factor (TGF) (AID 2282967); conditions: HepG2 Attagene CIS TGFb reporter, mRNA transcription; actives raise or lower the signal
Summary of the method: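 Liver HepG2 line, cis-factorial reporter panel, 24 h dosing. Quantitation: RT-PCR products labeled with 6-FAM, cut with HpaI, resolved by capillary electrophoresis; DMSO-referenced bidirectional analysis.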

[12] = biological target: X-box-binding protein 1 (Homo sapiens) (UniProt P17861); test: ATG_Xbp1_CIS: Attagene CIS-FACTORIAL HepG2 Assay for human X-box Binding Protein 1 (XBP1) (AID 2282972); conditions: HepG2 XBP1 cis-element reporter, Attagene multiplex; actives raise or lower the signal
Summary of the method: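 Read-out: fluorescent reporter mRNA fragments resolved by capillary electrophoresis after RT-PCR. Human HepG2 liver cells carried transfected cis-promoter reporter units and were exposed to chemicals for 24 hours. Gain or loss of signal fitted relative to DMSO baseline.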

[13] = biological target: Transcriptional activator Myb (Homo sapiens) (UniProt P10242); test: ATG_Myb_CIS: Attagene CIS-FACTORIAL HepG2 Assay for human Myeloblastosis (Myb) Proto-Oncogene Transcription Factor (AID 2282986); conditions: HepG2 Attagene CIS-FACTORIAL Myb reporter transcription; actives raise or lower the signal
Summary of the method: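 Transiently transfected HepG2 cells carrying a multiplexed cis-promoter reporter set report endogenous Myb activity after 24 h compound exposure. Reporter mRNA is read by RT-PCR with capillary electrophoresis of fluorescent products, fitted bidirectionally against DMSO.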

[14] = biological target: Nuclear respiratory factor 1 (Homo sapiens) (UniProt Q16656); test: ATG_NRF1_CIS: Attagene CIS-FACTORIAL HepG2 Assay for human Nuclear Respiratory Factor 1 (NRF1) Orphan Gene (AID 2282987); conditions: HepG2 NRF1 cis-element reporter, Attagene multiplex; actives raise or lower the signal
Summary of the method: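 HepG2 cells transiently transfected with multiple cis-regulated reporter units, exposed 24 h. Reporter mRNAs measured by RT-PCR, fluorescent labelling, HpaI digestion and capillary electrophoresis; bidirectional fitting against DMSO.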

[15] = biological target: Myc proto-oncogene protein (Homo sapiens) (UniProt P01106); test: ATG_Myc_CIS: Attagene CIS-FACTORIAL HepG2 Assay for human Myelocytomatosis (Myc) Proto-Oncogene Transcription Factor (AID 2282990); conditions: HepG2, Attagene cis-reporter transcription factor activity; actives raise or lower the signal
Summary of the method: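 DMSO-normalised, bidirectionally fitted reporter mRNA signal. HepG2 cells transfected with cis reporter constructs, treated 24 h; transcripts detected by RT-PCR, 6-FAM primer extension and CE.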

[16] = ATG_NRF2_ARE_CIS: Attagene CIS-FACTORIAL HepG2 Assay for human Nuclear Factor Erythroid 2 Related Factor 2 (NFR2) response to Antioxidant Response Elements (ARE) (AID 2282992); conditions: HepG2 Attagene ARE/NRF2 reporter, transcription factor activity; actives raise or lower the signal;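 for AC50: reporter mRNA level measured by RT-PCR and capillary electrophoresis fluorescence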
Summary of the method: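 Readout: reporter mRNA quantified by RT-PCR plus FAM-labelled primer extension, HpaI digestion and capillary electrophoresis, 24 h after dosing transfected HepG2 cells. Gain or loss of signal is fitted bidirectionally against DMSO baseline.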

[17] = ATG_Oct_MLP_CIS: Attagene CIS-FACTORIAL HepG2 Assay for human Octamer-Binding Transcription Factor (Oct) (AID 2282993); conditions: HepG2 Attagene cis-factorial Oct reporter, mRNA; actives raise or lower the signal
Summary of the method: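 Using HepG2 cells bearing transfected cis-reporter constructs, mRNA induction was read after 24 h by fluorescent RT-PCR and capillary electrophoresis, with DMSO defining baseline for gain- or loss-of-signal fits.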

[18] = biological target: Cellular tumor antigen p53 (Homo sapiens) (UniProt P04637); test: ATG_p53_CIS: Attagene CIS-FACTORIAL HepG2 Assay for human p53 Transcription Factor (AID 2282994); conditions: HepG2 p53 cis-element reporter, Attagene mRNA; actives raise or lower the signal
Summary of the method: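 Read-out: reporter mRNA by RT-PCR plus capillary electrophoresis with fluorescence detection. Human HepG2 liver cells carried transfected multi-reporter cis-element constructs, dosed 24 h. Gain or loss of signal fitted bidirectionally against DMSO control.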

[19] = ATG_E_Box_CIS: Attagene CIS-FACTORIAL HepG2 Assay for human Enhancer Box (E-box) (AID 2282936); conditions: HepG2 E-box cis-reporter transcription, actives raise or lower the signal
Summary of the method: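 Measured 24 h post-dosing in HepG2 cells transfected with multiple cis-regulated reporter units, signal being reporter mRNA induction detected by fluorescent RT-PCR with capillary electrophoresis; gain or loss fitted against DMSO.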

[20] = ATG_Sox_CIS: Attagene CIS-FACTORIAL HepG2 Assay for human SRY-box transcription factor (SOX) (AID 2282960); conditions: HepG2 Attagene cis-factorial SOX reporter, mRNA; actives raise or lower the signal
Summary of the method: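 HepG2 cells transiently transfected with multiple cis-regulated reporter units, then dosed for 24 h. Reporter mRNA quantified by RT-PCR, fluorescent labelling, HpaI digestion and capillary electrophoresis; bidirectional fit versus DMSO.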

Measured: AC50

Sequence of Cellular tumor antigen p53 (Homo sapiens) (P04637 whole entry, looked up): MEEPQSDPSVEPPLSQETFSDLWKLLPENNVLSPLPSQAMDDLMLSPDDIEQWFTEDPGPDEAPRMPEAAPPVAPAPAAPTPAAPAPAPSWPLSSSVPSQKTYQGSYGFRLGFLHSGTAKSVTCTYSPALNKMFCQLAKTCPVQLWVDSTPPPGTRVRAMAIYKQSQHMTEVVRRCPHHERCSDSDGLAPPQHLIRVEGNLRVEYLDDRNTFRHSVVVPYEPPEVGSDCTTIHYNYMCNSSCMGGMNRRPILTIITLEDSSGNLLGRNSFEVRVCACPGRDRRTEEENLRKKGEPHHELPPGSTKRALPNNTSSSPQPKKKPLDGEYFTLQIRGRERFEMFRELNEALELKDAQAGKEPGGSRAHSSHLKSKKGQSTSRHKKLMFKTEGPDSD
Sequence of Transcriptional activator Myb (Homo sapiens) (P10242 whole entry, looked up): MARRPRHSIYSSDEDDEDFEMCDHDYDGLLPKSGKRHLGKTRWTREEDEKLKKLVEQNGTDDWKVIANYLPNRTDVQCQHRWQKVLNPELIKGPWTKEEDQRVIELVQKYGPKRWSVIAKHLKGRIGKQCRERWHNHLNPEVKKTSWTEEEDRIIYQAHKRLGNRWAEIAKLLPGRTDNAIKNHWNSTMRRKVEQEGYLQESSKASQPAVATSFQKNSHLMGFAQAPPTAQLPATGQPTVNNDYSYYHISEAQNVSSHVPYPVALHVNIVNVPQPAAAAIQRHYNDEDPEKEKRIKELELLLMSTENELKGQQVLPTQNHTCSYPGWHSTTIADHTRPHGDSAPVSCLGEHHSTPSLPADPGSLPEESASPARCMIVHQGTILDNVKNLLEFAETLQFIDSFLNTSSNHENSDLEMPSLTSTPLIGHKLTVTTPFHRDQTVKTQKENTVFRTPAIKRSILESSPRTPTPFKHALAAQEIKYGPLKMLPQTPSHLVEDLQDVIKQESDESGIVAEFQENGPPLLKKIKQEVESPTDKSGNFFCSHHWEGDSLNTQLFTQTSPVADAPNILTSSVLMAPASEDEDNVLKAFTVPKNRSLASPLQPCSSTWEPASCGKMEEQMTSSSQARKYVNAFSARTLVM
Sequence of Signal transducer and activator of transcription 3 (Homo sapiens) (P40763 whole entry, looked up): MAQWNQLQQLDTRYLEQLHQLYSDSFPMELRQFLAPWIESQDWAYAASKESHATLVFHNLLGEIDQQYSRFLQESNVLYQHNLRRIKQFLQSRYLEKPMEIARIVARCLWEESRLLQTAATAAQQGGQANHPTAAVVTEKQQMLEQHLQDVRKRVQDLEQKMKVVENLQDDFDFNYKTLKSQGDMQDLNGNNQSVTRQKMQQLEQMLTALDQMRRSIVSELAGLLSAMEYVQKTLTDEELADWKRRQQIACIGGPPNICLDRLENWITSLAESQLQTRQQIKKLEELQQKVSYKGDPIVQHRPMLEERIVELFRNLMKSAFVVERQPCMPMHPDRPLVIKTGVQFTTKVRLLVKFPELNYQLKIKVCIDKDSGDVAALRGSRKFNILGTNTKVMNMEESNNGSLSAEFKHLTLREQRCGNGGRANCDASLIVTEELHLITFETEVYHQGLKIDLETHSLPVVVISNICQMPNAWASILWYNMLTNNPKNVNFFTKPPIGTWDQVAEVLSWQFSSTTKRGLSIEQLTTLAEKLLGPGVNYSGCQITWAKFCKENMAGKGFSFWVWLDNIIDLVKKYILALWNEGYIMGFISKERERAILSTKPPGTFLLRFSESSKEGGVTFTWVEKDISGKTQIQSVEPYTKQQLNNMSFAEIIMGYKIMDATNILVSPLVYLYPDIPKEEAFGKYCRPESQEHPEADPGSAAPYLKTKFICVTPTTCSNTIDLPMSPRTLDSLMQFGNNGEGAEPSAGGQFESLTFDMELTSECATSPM
Sequence of Hypoxia-inducible factor 1-alpha (Homo sapiens) (Q16665 whole entry, looked up): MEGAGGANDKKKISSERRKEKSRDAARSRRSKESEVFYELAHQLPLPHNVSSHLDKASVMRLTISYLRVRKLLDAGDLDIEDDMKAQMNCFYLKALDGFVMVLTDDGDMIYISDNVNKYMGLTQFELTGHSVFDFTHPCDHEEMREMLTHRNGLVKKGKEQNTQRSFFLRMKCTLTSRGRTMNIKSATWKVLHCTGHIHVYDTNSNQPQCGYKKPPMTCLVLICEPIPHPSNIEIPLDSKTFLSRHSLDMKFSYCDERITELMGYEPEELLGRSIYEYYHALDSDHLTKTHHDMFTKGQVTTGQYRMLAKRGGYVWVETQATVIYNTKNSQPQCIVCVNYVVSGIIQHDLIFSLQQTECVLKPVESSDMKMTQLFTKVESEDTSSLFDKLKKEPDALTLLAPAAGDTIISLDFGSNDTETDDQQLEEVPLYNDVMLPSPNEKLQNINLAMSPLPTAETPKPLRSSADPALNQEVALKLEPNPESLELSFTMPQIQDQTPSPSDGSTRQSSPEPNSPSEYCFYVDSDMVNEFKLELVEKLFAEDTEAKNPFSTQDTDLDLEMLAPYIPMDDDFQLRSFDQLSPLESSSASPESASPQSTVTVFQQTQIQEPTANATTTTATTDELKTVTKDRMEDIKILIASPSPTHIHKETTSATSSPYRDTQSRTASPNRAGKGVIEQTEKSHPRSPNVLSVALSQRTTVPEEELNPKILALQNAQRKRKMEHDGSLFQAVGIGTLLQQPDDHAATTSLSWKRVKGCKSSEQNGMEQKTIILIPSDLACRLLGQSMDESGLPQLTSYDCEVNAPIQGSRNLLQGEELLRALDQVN
Sequence of Aryl hydrocarbon receptor (Homo sapiens) (P35869 whole entry, looked up): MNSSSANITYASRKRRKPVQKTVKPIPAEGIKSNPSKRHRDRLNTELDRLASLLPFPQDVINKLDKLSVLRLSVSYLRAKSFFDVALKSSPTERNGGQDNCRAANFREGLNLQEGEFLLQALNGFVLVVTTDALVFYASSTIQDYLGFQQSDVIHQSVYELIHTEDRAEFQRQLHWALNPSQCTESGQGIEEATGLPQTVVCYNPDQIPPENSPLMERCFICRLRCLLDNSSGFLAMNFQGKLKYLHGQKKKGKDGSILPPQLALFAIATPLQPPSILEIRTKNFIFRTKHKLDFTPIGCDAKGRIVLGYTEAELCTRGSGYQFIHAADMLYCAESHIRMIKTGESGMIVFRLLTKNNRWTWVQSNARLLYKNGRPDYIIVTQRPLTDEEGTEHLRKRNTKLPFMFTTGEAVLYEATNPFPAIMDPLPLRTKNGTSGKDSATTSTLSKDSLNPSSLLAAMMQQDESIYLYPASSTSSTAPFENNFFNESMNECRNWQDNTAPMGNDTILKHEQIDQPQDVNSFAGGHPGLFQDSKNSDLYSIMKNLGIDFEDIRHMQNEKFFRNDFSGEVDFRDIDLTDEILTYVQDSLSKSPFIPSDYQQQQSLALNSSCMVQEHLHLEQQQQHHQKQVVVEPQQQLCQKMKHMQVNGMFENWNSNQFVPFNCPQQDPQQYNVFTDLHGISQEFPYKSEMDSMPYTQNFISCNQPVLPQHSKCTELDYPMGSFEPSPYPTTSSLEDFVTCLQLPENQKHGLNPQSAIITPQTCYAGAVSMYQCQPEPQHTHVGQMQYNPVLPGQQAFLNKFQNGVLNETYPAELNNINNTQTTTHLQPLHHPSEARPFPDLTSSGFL
Sequence of Nuclear respiratory factor 1 (Homo sapiens) (Q16656 whole entry, looked up): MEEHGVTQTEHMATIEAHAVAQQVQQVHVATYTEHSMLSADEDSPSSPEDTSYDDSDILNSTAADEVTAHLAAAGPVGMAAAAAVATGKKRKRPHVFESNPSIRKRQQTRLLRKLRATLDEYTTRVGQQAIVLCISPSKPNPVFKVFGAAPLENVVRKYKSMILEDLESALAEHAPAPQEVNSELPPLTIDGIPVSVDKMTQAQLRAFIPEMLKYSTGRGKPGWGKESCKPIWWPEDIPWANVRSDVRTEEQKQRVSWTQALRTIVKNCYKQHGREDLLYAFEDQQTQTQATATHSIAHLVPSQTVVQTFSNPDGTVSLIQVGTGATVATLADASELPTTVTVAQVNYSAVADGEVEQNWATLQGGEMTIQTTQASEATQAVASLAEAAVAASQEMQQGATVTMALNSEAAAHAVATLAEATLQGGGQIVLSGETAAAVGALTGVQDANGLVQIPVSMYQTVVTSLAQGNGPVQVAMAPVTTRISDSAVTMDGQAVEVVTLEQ
Sequence of X-box-binding protein 1 (Homo sapiens) (P17861 whole entry, looked up, the tested form may be a part): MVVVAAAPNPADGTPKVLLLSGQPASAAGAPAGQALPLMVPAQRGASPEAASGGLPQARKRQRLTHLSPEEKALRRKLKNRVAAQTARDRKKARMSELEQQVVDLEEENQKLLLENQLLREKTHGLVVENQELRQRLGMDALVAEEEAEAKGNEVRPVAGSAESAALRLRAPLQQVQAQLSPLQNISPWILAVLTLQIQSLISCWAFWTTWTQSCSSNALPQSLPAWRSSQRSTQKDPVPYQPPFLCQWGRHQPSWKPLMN
Sequence of Heat shock factor protein 1 (Homo sapiens) (Q00613 whole entry, looked up): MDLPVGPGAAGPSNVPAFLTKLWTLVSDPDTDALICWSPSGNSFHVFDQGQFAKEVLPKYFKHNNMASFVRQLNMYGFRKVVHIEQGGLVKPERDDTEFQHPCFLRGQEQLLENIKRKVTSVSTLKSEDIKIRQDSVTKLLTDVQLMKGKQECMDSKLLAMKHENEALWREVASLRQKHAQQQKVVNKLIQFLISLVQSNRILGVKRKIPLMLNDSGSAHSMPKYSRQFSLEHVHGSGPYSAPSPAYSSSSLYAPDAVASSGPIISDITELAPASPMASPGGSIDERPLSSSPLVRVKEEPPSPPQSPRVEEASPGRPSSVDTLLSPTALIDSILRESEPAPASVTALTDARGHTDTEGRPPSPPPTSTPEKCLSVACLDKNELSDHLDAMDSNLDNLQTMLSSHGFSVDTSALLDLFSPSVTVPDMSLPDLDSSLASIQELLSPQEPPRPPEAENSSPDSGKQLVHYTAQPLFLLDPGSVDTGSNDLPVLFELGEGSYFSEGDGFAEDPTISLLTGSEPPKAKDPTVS

[Cl-].[Cl-].[Cl-].[Yb+3]
not listed: [19] | [20]
inactive: all other assays above

CC(C)[C@@H](C(=O)O[C@@H](C#N)c1cccc(Oc2ccccc2)c1)c1ccc(Cl)cc1
not listed: [12]
inactive: all other assays above

O=[N+]([O-])c1ccc(Cl)cc1
not listed: [2]
inactive: all other assays above

O=S(=O)(O)OOS(=O)(=O)O
not listed: [3] | [18]
inactive: all other assays above

C[N+](C)(C)CC(=O)O
not listed: [2] | [4] | [14] | [18]
inactive: all other assays above

CCOC(=O)COc1ccc(Cl)cc1Cl
not listed: [1] | [2] | [12]
inactive: all other assays above

C=CCc1ccc(OC(=O)Cc2ccccc2)c(OC)c1
active: [16] 11 µM
not listed: [7] | [20]
inactive: all other assays above

Cc1ccccc1CCl
not listed: [7] | [19]
inactive: all other assays above

C[N+](C)=CCl
not listed: [1] | [6] | [18]
inactive: all other assays above

O=C(O)COc1ccccc1
not listed: [6] | [7] | [14]
inactive: all other assays above

CCOC(=O)N(C)N=O
not listed: [7] | [19]
inactive: all other assays above

O=c1c2ccccc2c(=O)c2c1cc(Cl)c1[nH]c3c([nH]c12)c(Cl)cc1c(=O)c2ccccc2c(=O)c13
active: [1] 33.6 µM | [2] 26.1 µM
not listed: [3]
inactive: all other assays above

CC1(C)C(=O)NC(=O)NC1=O
not listed: [3] | [14] | [20]
inactive: all other assays above

O=S(=O)(O)O
not listed: [2] | [6] | [18] | [19]
inactive: all other assays above

CCCCCc1cc(O)cc(O)c1
active: [19] 36.9 µM | [4] 100 µM | [6] 50.4 µM | [9] 149 µM | [16] 43.5 µM | [17] 60.8 µM
not listed: [12]
inactive: all other assays above

Nc1c(Cl)c(Cl)c(Cl)c(Cl)c1Cl
active: [1] 31.4 µM | [16] 38.1 µM
not listed: [2] | [12] | [14] | [18] | [19]
inactive: all other assays above

C=CC(=O)OCCO
active: [2] 36.9 µM | [4] 100 µM | [6] 59.1 µM | [7] 172 µM | [16] 47.6 µM | [17] 100 µM
not listed: [1] | [12]
inactive: all other assays above

CN1C[C@H](C(=O)N[C@]2(C)O[C@@]3(O)[C@@H]4CCCN4C(=O)[C@H](Cc4ccccc4)N3C2=O)C=C2c3cccc4[nH]cc(c34)C[C@H]21
active: [7] 16.4 µM | [10] 94.2 µM | [16] 27 µM
not listed: [2] | [3] | [12]
inactive: all other assays above
